# Rango-impB inh – inhibitors of Rango-importin beta complex formation. Q14974. Rango CFP/YFP FRET sensor + importin beta, 45 min. Potency, µM (doses to about 92.2 µM), without a hit: top-dose inhibition of complex formation. hit rate 0.031% among 340,000. AID 540263; calls by dose curve;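 also: potency is read from the fitted curve at half-maximal effect; 0% = DMSO wells and 100% = buffer wells lacking importin beta; nearly all actives have a fitted effect of over 15% in size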
#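 FRET biosensor (snurportin 1 IBB flanked by EYFP and cerulean), 50 nM, with compound 5 min, then 0.125 microM importin beta in PBS, 1 mM DTT, 0.02% Tween-20, 0.1% BSA. CFP/YFP ratio read after 45 min at room temperature; pre-read flags interference.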
# GCN5L2 inh – inhibitors of human GCN5L2 histone acetyltransferase | Potency, µM (doses to about 58.9 µM), for the others: at the top dose activity change, negative = inhibition, most hits filed as inhibitors | Q92830 | hit rate 0.21% among 390,000 | GCN5L2 HAT assay, ThioGlo1 CoA-SH fluorescence | AID 504327; also: potency is read from the fitted curve at half-maximal effect; % is scaled to controls: 0 for no effect and ±100 for the full control effect
#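 Enzyme at 20nM final was mixed with library compounds for 15 min at room temperature. Peptide H3(1-25) at 75uM, acetyl-CoA at 70uM and ThioGlo1 at 50uM were then added. Plates were read immediately and after 20 min (Ex340nm/Em540nm).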
# VDR inhibitor – inhibitors of human vitamin D receptor; VDR-SRC2-3 peptide fluorescence polarization, 2 h; Potency, µM, for the others: max response, negative = inhibition, usual class: inhibitors; AID 504847; hit rate 0.93% among 400,000; also: potency is read from the fitted curve at half-maximal effect; % is scaled to controls: 0 for no effect and ±100 for the full control effect
#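 After 23 nl compound addition and a short centrifugation, plates sat for 2 hours at ambient temperature; polarization of fluorescence then indicated loss of VDR binding to peptide SRC2-3.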
# PLK1 PBD block – blocks phosphopeptide binding to human PLK1 polo-box domain; P53350; Plk1 PBD binding of FITC phosphopeptide, fluorescence polarization; Potency, µM, for inactives: max response, negative = inhibition, most hits filed as inhibitors; hit rate 2.8% among 360,000; AID 720504; also: potency is read from the fitted curve at half-maximal effect; series mostly up to about 57 µM; % is scaled to controls: 0 for no effect and ±100 for the full control effect; nearly all actives have a fitted effect of over 65% in size
# Target sequence (P53350 whole entry, looked up, the tested form may be a part): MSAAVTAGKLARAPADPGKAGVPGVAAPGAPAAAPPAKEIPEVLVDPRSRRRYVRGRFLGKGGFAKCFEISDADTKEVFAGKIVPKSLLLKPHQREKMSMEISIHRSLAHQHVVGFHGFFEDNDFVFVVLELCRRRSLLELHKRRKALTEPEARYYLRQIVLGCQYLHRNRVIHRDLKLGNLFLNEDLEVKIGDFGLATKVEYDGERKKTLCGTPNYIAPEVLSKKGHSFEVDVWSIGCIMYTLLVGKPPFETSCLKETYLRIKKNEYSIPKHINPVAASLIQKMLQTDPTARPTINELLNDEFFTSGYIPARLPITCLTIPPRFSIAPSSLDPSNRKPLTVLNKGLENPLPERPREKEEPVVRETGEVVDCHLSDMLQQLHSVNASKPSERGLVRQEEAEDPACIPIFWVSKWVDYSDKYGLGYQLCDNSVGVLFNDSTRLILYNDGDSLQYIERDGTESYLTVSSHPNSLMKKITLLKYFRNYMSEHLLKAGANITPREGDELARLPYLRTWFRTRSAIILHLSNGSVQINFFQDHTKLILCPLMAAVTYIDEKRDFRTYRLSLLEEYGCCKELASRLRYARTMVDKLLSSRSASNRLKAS
# PI5P4K alpha inh – inhibitors of human PI5P4K alpha | PI5P4Kalpha enzyme, ADP-Glo luminescence, 60 min; active compounds read low | max response, % | hit rate 1.2% among 330,000 | AID 652105; active = max response of -50% or lower; inconclusive = between -30% and -50%; inactive = -30% or higher; also: value at the top dose of about 77 µM; % is scaled to controls: 0 for no effect and ±100 for the full control effect
#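 qHTS, 1536-well: enzyme/substrate mix, compound by pin tool, 5 microM ATP final; RT 60 min; ADP-Glo reagents 1 (45 min) then 2 (30 min); luminescence.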
# Rango dissoc inh – prevents RanGTP from dissociating the Rango-importin beta complex; AID 540253; Biochemical FRET Rango-importin beta, RanGTP-induced dissociation; Potency, µM (highest dose often 46.1 µM), for the others: at the highest dose activity change, negative = inhibition; hit rate 0.071% among 340,000; O95149+P62826; calls by dose curve; also: potency is read from the fitted curve at half-maximal effect; % of control where 0% means no effect; nearly all actives have a fitted effect of over 45% in size
#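 Compounds sat 5 min at room temperature with 0.1 uM Rango biosensor plus 0.25 uM importin beta, then FRET pre-read. RanGTP-RCC1 (0.6 uM Ran, 2mM GTP, 0.2 uM RCC1) added for 45 min, and the CFP/YFP post-read measured blocked complex dissociation.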
# Numbers without * were called inactive; ? = inconclusive; nt = no result shown. The list is not random: actives were taken first. Their share in the collection is about 3.6%. Unless noted, calls follow the shape of the dose curve; as a rule, active = well fitted curve in the direction sought with a large enough effect; inconclusive = small, poorly fitted or top-dose-only effect, or another doubt; inactive = no such curve, though single readings can be large; an effect the other way counts as inactive or inconclusive.
SMILES,Rango-impB inh,GCN5L2 inh,VDR inhibitor,PLK1 PBD block,PI5P4K alpha inh,Rango dissoc inh
Cc1ccc(/C=C2\SC(=S)N(NS(=O)(=O)c3ccc(C)cc3)C2=O)cc1,-0.8%,?,8.5%,26.7µM*,-19.9,24.8%
Cc1ccc(S(=O)(=O)NN2C(=O)/C(=C\c3ccc(Cl)cc3)SC2=S)cc1,2.1%,-1.8%,-10.6%,26.7µM*,-23.7,-0.9%
COc1ccc(CCNC(=O)NCc2noc3ccc(C)cc23)c(OC)c1,nt,0.6%,-0.9%,nt,nt,nt
O=C(Cc1cc(=O)oc2cc(O)ccc12)NCC1CCC(C(=O)O)CC1 (stereo not drawn),?,28.2µM*,16.3%,-14.8%,-5.8,?
CCOC(=O)c1c(C)sc(-c2c(-c3ccc4c(c3)OCCO4)[nH]c3c2c(=O)[nH]c(=O)n3C)c1O,nt,-6.9%,-3.4%,nt,nt,nt
CCOC(=O)C1Nc2ccc(C)cc2C2C=CCC12 (stereo not drawn),4.0%,nt,-24.8%,-29.2%,?,-6.1%
Cc1ccc(-c2csc3nc(-c4ccncc4)[nH]c(=O)c23)cc1,-5.4%,1.4%,-8.2%,16.8µM*,-3.9,5.3%
O=C(O)c1ccc(CSc2nc(-c3ccc(Cl)cc3)cc(C(F)(F)F)n2)cc1,-0.1%,-12.1%,0.1%,21.2µM*,nt,-9.8%
O=C(CSc1nnc(-c2ccc(F)cc2)o1)N1CCCc2ccccc21,nt,-10.6%,-16.5%,nt,nt,nt
O=[N+]([O-])c1ccccc1S(=O)(=O)N1CCCCC1,4.8%,-2.6%,-20.0%,26.7µM*,-5.0,4.5%
COc1cccc(C2=NOC(C(=O)Nc3cc(OC)c(OC)c(OC)c3)C2)c1 (stereo not drawn),2.2%,-4.3%,4.1%,-2.3%,nt,3.2%
Oc1ccc(/C=N/NC(=S)Nc2cccnc2)c(O)c1,?,-2.6%,-2.5%,?,-75.1*,?
O=C(O)CNc1nc(-c2ccccc2)c2cc([N+](=O)[O-])ccc2n1,0.0%,-13.7%,-24.8%,-7.3%,-1.3,-20.9%
COc1ccc(C(c2nnnn2C2CCCCC2)N2CCN(c3ccccc3)CC2)cc1 (stereo not drawn),nt,-7.3%,nt,nt,nt,nt
COc1ccc(-c2cc3ccc(OCC(C)=O)cc3oc2=O)cc1,-2.4%,-18.3%,10.5%,-4.7%,6.5,-15.5%
COc1cc(/C=C2/C(=O)N(c3ccc(Br)cc3)N=C2C)cc(OC)c1OC,-0.4%,-18.2%,?,1.34µM*,7.4,-13.4%
CCc1ccc(N(CC(=O)O)S(=O)(=O)c2c(C)noc2C)cc1,-0.7%,-3.7%,-8.9%,29.9µM*,3.2,29.7%
Cc1cc(C)cc(-n2ccnc(NCc3ccc(F)cc3)c2=O)c1,nt,-0.3%,0.6%,nt,nt,nt
CC(=O)Nc1nonc1-c1nnc(SCc2ccc(F)cc2)n1C,nt,-0.6%,13.8%,nt,nt,nt
CC(NS(=O)(=O)c1ccccc1)C(=O)Nc1nccs1 (stereo not drawn),-4.9%,-7.1%,0.1%,21.2µM*,-9.8,-14.5%
Cc1ccc(OCC(=O)Nc2ccc(OCc3cc(=O)n4ccsc4n3)cc2)cc1,nt,-5.5%,-0.5%,nt,nt,nt
CCCCn1nnnc1NCc1cccnc1,-3.2%,-3.5%,-26.4%,2.99µM*,?,-3.8%
CCN(CC)C(=S)SCC(=O)Nc1cccc(C(F)(F)F)c1,-0.3%,nt,-1.2%,0.8%,8.7,1.1%
CCCCC[C@H](O)/C=C/[C@H]1OC(O)C[C@H](O)[C@@H]1C/C=C\CCCC(=O)O (stereo partly drawn),nt,nt,-0.1%,nt,nt,nt
Cc1[nH]n(-c2ccccc2)c(=O)c1C(c1ccc(C(=O)O)cc1)c1c(C)[nH]n(-c2ccccc2)c1=O,0.7%,1.1%,-10.6%,8.44µM*,-5.9,0.9%
SMILES,Rango-impB inh,GCN5L2 inh,VDR inhibitor,PLK1 PBD block,PI5P4K alpha inh,Rango dissoc inh
Cc1nn(-c2ccccc2)c2nc(-c3ccncc3)cc(C(=O)NCc3ccco3)c12,-3.5%,-9.1%,-19.2%,29.9µM*,?,8.8%
Nc1cccc(Cl)c1N1CCOCC1,-2.6%,-9.6%,5.1%,26.7µM*,-9.9,-2.7%
Cc1ccc(NC(=O)CN2C(=O)S/C(=C\c3ccc(-c4cccc(C(=O)O)c4C)o3)C2=O)cc1C,?,-0.1%,-19.3%,18.9µM*,?,?
CCC(=O)Nc1cccc(NC(=S)NC(=O)c2cc3ccccc3o2)c1,0.2%,-4.8%,-29.8%,26.7µM*,0.8,2.9%
Cc1ccc(C(=S)N2CCCCCC2)cc1,-0.1%,-10.6%,?,?,-21.3,6.9%
N#C/C(=C\c1cc([N+](=O)[O-])ccc1Cl)C(N)=O,-2.1%,-7.6%,?,?,-17.4,-6.0%
CCc1nnc(NC(=O)CSc2nnc(-c3ccccc3O)o2)s1,3.1%,-23.1%,-15.6%,23.8µM*,6.6,-7.8%
COc1ccc(N=Nc2ccc(O)c3ncccc23)cc1,5.8%,-21.6%,-5.5%,-3.6%,-3.3,-2.6%
CCC(=O)OCc1cnc(C)c2oc(=O)c(C(=O)Nc3ccc(CC)cc3)cc12,nt,-13.3%,-3.6%,nt,nt,nt
CCn1nc([N+](=O)[O-])c(C(C#N)c2nc3cc(C(F)(F)F)ccc3s2)c(Cl)c1=O (stereo not drawn),5.5%,?,?,23.8µM*,nt,0.4%
